The values below come from PubChem BioAssay (NCI).

The panel holds about 83,000 compounds, 20% with a hit somewhere; the sample as a whole holds those more often.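 The test compound was applied at a single concentration to cells in 96-well plates for 48 hours, and percent growth was recorded.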 Values without a mark were called inactive. Calls of active or inactive are those of the source. The calls were made as follows: active = growth percent below 10; inactive = the rest.

Test systems include NCI-H23 lung; NCI-H226 lung; NCI-H322M lung; HOP-62 NSCLC; NCI-H460 lung; HOP-92 NSCLC; NCI-H522 lung; A549/ATCC NSCLC; 786-0 renal; DU-145 prostate; K-562 leukemia; MALME-3M melanoma; MDA-MB-231 breast; RXF 393 renal; SF-268 CNS; SF-295 CNS; SF-539 CNS; UACC-257 melanoma; M14 melanoma.
Common to all, as to test: NCI-60 one-dose screen, 48 h (100 = growth as untreated, 0 = no growth, -100 = all killed)
What all share (conditions): 10 µM unless noted

Turning to `C=C1c2c(C)nn(-c3ccc(O)cc3)c2N(C)C23C[C@@H]1C1(C)c4c(C)nn(-c5ccc(O)cc5)c4N(C)C(C)(C[C@H]12)C3` (some centres not stated), the growth with NCI-H23 lung is 50.4%; in the assay with NCI-H226 lung, 11.8%; in the assay on NCI-H322M lung it was 59.4%; in the assay with HOP-62 NSCLC it was 37%; with NCI-H460 lung, 20.1%; in the assay with HOP-92 NSCLC, 7.18% (active). Besides, the growth in the assay with NCI-H522 lung is 20.7%; with A549/ATCC NSCLC, 31.3%; with 786-0 renal it was 34.3%; in the assay on DU-145 prostate, 45%; in the assay with K-562 leukemia, 18.1%; with MALME-3M melanoma, 58.7%. Moreover, the growth was 14.8% in the assay with MDA-MB-231 breast; 19.9% in the assay on RXF 393 renal; 48% in the assay with SF-268 CNS; 26.9% with SF-295 CNS; 23.7% in the assay with SF-539 CNS; 29.1% in the assay on UACC-257 melanoma. The growth with M14 melanoma was 15.5%.

For the compound `CN1CCN(CCCOc2ccc3nc(Nc4cc(Cl)cc(Cl)c4)ccc3c2)CC1`, the growth in the assay with NCI-H23 lung is -40.7% (active); in the assay with NCI-H226 lung, -9.2% (active); in the assay on NCI-H322M lung it was -55.5% (active); in the assay on HOP-62 NSCLC, -87.5% (active); in the assay on NCI-H460 lung, -76.2% (active); in the assay with HOP-92 NSCLC it was -27% (active). The growth is -81.4% (active) with NCI-H522 lung; -81% (active) with A549/ATCC NSCLC; -75.6% (active) with 786-0 renal; -84.1% (active) with DU-145 prostate; -61.8% (active) with K-562 leukemia; -54.4% (active) with MALME-3M melanoma. Besides, the growth is -73.2% (active) with MDA-MB-231 breast; -60.6% (active) in the assay on RXF 393 renal; -78.9% (active) in the assay with SF-268 CNS; -75.9% (active) in the assay on SF-295 CNS; -86.5% (active) in the assay with SF-539 CNS; -81.5% (active) in the assay with UACC-257 melanoma. Besides, the growth with M14 melanoma was -62.2% (active).

`CCNCCNc1cc(C2CCCC2)c(C#N)c2nc3ccccc3n12`: the growth in the assay on NCI-H23 lung is 69.6%; with NCI-H226 lung, 46.1%; in the assay with NCI-H322M lung it was 23.7%; with HOP-62 NSCLC, 33.9%; with NCI-H460 lung, 2.84% (active); in the assay on HOP-92 NSCLC, 52.3%. Besides, the growth in the assay on NCI-H522 lung is 6.72% (active); in the assay on A549/ATCC NSCLC, 7.98% (active); with 786-0 renal, 20%; in the assay on DU-145 prostate it was 28%; with K-562 leukemia it was -28.3% (active); with MALME-3M melanoma, -46.6% (active). Moreover, the growth was -45% (active) with MDA-MB-231 breast; -32.4% (active) in the assay with RXF 393 renal; 22.1% in the assay on SF-268 CNS; -61.7% (active) in the assay on SF-295 CNS; -82.4% (active) in the assay on SF-539 CNS; -27.3% (active) with UACC-257 melanoma. In addition, the growth in the assay with M14 melanoma is -25.7% (active).

With `Cc1[nH]c(-c2nc3ccccc3[nH]2)c(C)c1C(=O)N1CCc2sccc2C1`, the growth with NCI-H23 lung was 91.2%; in the assay on NCI-H226 lung, 88.3%; with NCI-H322M lung it was 98.6%; in the assay with HOP-62 NSCLC it was 98.2%; in the assay on NCI-H460 lung, 94.4%; with HOP-92 NSCLC, 81.6%. Besides, the growth is 77.1% in the assay on NCI-H522 lung; 93% with A549/ATCC NSCLC; 99.7% in the assay on 786-0 renal; 102% in the assay on DU-145 prostate; 82.9% in the assay on K-562 leukemia; 85.9% in the assay on MALME-3M melanoma. Moreover, the growth in the assay with MDA-MB-231 breast was 85.9%; with RXF 393 renal, 101%; in the assay on SF-268 CNS, 97.3%; in the assay with SF-295 CNS, 100%; in the assay with SF-539 CNS, 87.5%; in the assay on UACC-257 melanoma, 96.9%. In addition, in the assay on M14 melanoma, the growth was 94.6%.

On to `COc1ccc(C2CC(c3cnccn3)=NN2)cc1OC` (configuration not stated), for which the growth in the assay with NCI-H23 lung is 101%; in the assay on NCI-H226 lung it was 98.8%; in the assay with NCI-H322M lung it was 90.9%; in the assay on HOP-62 NSCLC, 111%; in the assay with NCI-H460 lung, 108%; in the assay with HOP-92 NSCLC it was 68.3%. Besides, the growth in the assay with NCI-H522 lung was 67%; with A549/ATCC NSCLC it was 90.4%; in the assay with 786-0 renal, 92%; with DU-145 prostate, 104%; in the assay with K-562 leukemia, 60.9%; with MALME-3M melanoma, 95.4%. Also, the growth was 106% with MDA-MB-231 breast; 100% with RXF 393 renal; 103% in the assay on SF-268 CNS; 104% in the assay with SF-295 CNS; 111% in the assay on SF-539 CNS; 106% in the assay on UACC-257 melanoma. Further, the growth with M14 melanoma is 89.5%.

For `O=C1N(c2ccccc2)C(=S)N[C@]12[C@H](c1ccccc1)C1CCCN1[C@]21C(=O)NC2C=CC(Cl)=C[C@H]21` (some centres not stated), the growth with NCI-H23 lung was 96.2%; with NCI-H226 lung, 82.5%; in the assay on NCI-H322M lung, 99.2%; in the assay on HOP-62 NSCLC, 91.5%; in the assay on NCI-H460 lung it was 102%; with HOP-92 NSCLC, 56.7%. In addition, the growth with NCI-H522 lung was 61.8%; in the assay on A549/ATCC NSCLC it was 75.4%; with 786-0 renal, 97%; with DU-145 prostate it was 103%; in the assay on K-562 leukemia, 81.5%; in the assay with MALME-3M melanoma it was 97%. In addition, the growth was 88.4% in the assay on MDA-MB-231 breast; 100% with RXF 393 renal; 101% with SF-268 CNS; 103% in the assay with SF-295 CNS; 103% in the assay on SF-539 CNS; 69.8% with UACC-257 melanoma. Further, the growth with M14 melanoma is 81.9%.

`N#Cc1c(N)n2c(nc1=Nc1ccc([N+](=O)[O-])cc1)sc1cc(Cl)ccc12`: the growth in the assay on NCI-H23 lung is 79%; in the assay with NCI-H226 lung it was 88.4%; with NCI-H322M lung it was 96%; with HOP-62 NSCLC it was 102%; in the assay with NCI-H460 lung, 86.9%; with HOP-92 NSCLC, 57.6%. Moreover, the growth with NCI-H522 lung was 77%; in the assay with A549/ATCC NSCLC it was 106%; in the assay on 786-0 renal, 109%; in the assay on DU-145 prostate, 107%; with K-562 leukemia it was 74.4%; with MALME-3M melanoma, 90.6%. In addition, the growth was 74.5% in the assay with MDA-MB-231 breast; 114% with RXF 393 renal; 95.4% in the assay with SF-268 CNS; -4.01% (active) in the assay on SF-295 CNS; 107% with SF-539 CNS; 109% with UACC-257 melanoma. For the same compound, the growth in the assay with M14 melanoma is 105%.

With `CCO/C=N/C1=C(C#N)C(c2ccc(OC)cc2)c2c(c3ccccc3n(C)c2=O)O1` (configuration not stated), the growth in the assay on NCI-H23 lung is 101%; with NCI-H226 lung, 95.2%; in the assay with NCI-H322M lung, 101%; in the assay on HOP-62 NSCLC it was 91.5%; in the assay on NCI-H460 lung, 105%; in the assay with HOP-92 NSCLC, 101%. For the same compound, the growth in the assay with NCI-H522 lung is 90.2%; with A549/ATCC NSCLC, 97.8%; in the assay with 786-0 renal, 105%; with DU-145 prostate, 106%; in the assay with K-562 leukemia, 102%; in the assay on MALME-3M melanoma it was 96.5%. The growth is 101% with MDA-MB-231 breast; 104% in the assay with RXF 393 renal; 99.2% in the assay with SF-268 CNS; 101% in the assay on SF-295 CNS; 98.6% in the assay on SF-539 CNS; 102% with UACC-257 melanoma. For the same compound, the growth with M14 melanoma was 103%.
